Reference: PubChem BioAssay
Calls of active or inactive are those of the source.

Assays:
[1] = test system: Plasmodium falciparum Sir2 (PF13_0152, Sir2A); assay: Plasmodium falciparum Sir2A binding compounds – biochemical, small-molecule microarray, 635 nm fluorescence, primary screen (AID 1098); details: fluorescence 635 nm, higher = more signal;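 also: score merges spot fluorescence intensity with its signal-to-noise ratio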
[2] = probe aDKK1 binding to arrayed compounds – biochemical, biotinylated probe, 635/667 nm fluorescence, primary screen (AID 1099); details: small-molecule microarray, higher = more signal;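 also: score merges 667nm spot fluorescence with signal to noise across triplicate slides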
[3] = probe aCHRDL2 binding to arrayed compounds – biochemical, biotinylated probe, 635/667 nm fluorescence, primary screen (AID 1100); details: small-molecule microarray, higher = more signal
[4] = change in splice reporter luminescence, either direction, cell-based, HEK293, spliceosome inhibition project, primary screen (AID 1101); details: HEK293 splicing luciferase reporter, 24 h, higher = more signal, called active from +8 up or from −8 down;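 also: HEK293 cells carrying a splicing-competent luciferase reporter gene; test concentration not given here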
[5] = target: Fibroblast growth factor 10 (Homo sapiens) (UniProt O15520); assay: compounds binding fibroblast growth factor 10 – biochemical, small-molecule microarray, 635 nm fluorescence, primary screen (AID 1102); details: FGF10 binding, fluorescence 635 nm, higher = more signal
[6] = test system: glycogen synthase kinase-3 (GSK3A per assay name; protocol says GSK3B); assay: compounds binding glycogen synthase kinase-3 – biochemical, small-molecule microarray, 635 nm fluorescence, GSK3A, primary screen (AID 1103); details: fluorescence 635 nm, higher = more signal; also: the record names both GSK3A and GSK3B
[7] = target: Epidermal growth factor receptor (Homo sapiens) (UniProt P00533); assay: compounds binding epidermal growth factor receptor – biochemical, small-molecule microarray, 635 nm fluorescence, primary screen (AID 1104); details: EGFR binding, higher = more signal;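 also: score merges 667 nm emission intensity with spot signal to noise over triplicate slides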
[8] = target: Follistatin-related protein 3 (Homo sapiens) (UniProt O95633); assay: compounds binding follistatin-related protein 3 – biochemical, small-molecule microarray, 635 nm fluorescence, primary screen (AID 1105); details: FSTL3 binding, higher = more signal;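 also: score merges emission near 667 nm and signal to noise per printed spot across three slides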
[9] = target: Dickkopf-related protein 1 (Homo sapiens) (UniProt O94907); assay: small molecules binding DKK1 protein – biochemical, small-molecule microarray, 635 nm fluorescence scan, primary screen (AID 1106); details: higher = more signal;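 also: score merges emission near 667 nm with signal to noise over three replicate slides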
[10] = test system: Inhibin beta A chain (activin A); assay: small molecules binding activin A – biochemical, small-molecule microarray, 635 nm fluorescence scan, primary screen (AID 1107); details: INHBA, higher = more signal;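 also: mouse activin A protein probed at 4.33 µg/mL on printed slides; score merges bound-protein fluorescence near 667 nm with spot signal-to-noise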
[11] = test system: Human papillomavirus type 1a protein E7 (residues 44-93); assay: small molecules binding HPV E7 44-93 – biochemical, small-molecule microarray, residues 44-93, 635 nm fluorescence, primary screen (AID 1108); details: fluorescence 635 nm, higher = more signal;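 also: E7 fragment applied at 1 µg/mL in TBST for 1 h at 4 C; score combines spot fluorescence with its signal to noise ratio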
[12] = hepatitis C replication reporter changes, two-sided – Huh7 cells, luciferase reporter, HCV replication inhibitor project, primary screen (AID 1109); details: Huh7 HCV replicon luciferase reporter, 48 h; higher = more signal;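 also: huh7 hepatoma cells harbouring a luciferase neomycin HCV replicon reporter; luciferase luminescence as measure of HCV replicon replication; test concentration not given here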
[13] = target: Left-right determination factor 2 (Homo sapiens) (UniProt O00292); assay: small molecules binding LEFTY2 protein – biochemical, small-molecule microarray, 635 nm fluorescence scan, primary screen (AID 1110); details: higher = more signal
[14] = target: Calmodulin-1 (Homo sapiens) (UniProt P0DP23); assay: small molecules binding calmodulin-1 with EGTA – biochemical, small-molecule microarray, Cy5-labelled CALM1, profiling panel (AID 1111); details: Cy5-CALM1 binding fluorescence, higher = more signal;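 also: labelled calmodulin applied in Tris saline Tween buffer holding calcium plus EGTA and DTT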
[15] = target: Calmodulin-1 (Homo sapiens) (UniProt P0DP23); assay: small molecules binding Ca-loaded calmodulin-1 – biochemical, small-molecule microarray, Cy5-labelled CALM1, plus calcium, artefact control for SMM control-protein annotation, profiling panel (AID 1112); details: Cy5-CALM1 binding fluorescence, higher = more signal;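 also: score merges spot fluorescence with signal to noise from triplicate slides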
[16] = probe aWnt5a binding to arrayed compounds – biochemical, biotinylated probe, 635/667 nm fluorescence, primary screen (AID 1113); details: small-molecule microarray, higher = more signal;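 also: score merges 667 nm fluorescence intensity with signal-to-noise per printed feature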
[17] = probe aShh binding to arrayed compounds – biochemical, biotinylated probe, 635/667 nm fluorescence, primary screen (AID 1114); details: small-molecule microarray, higher = more signal;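 also: probe is biotin-labelled aShh protein from a stem cell growth factor screen; measures binding of labelled protein to compounds printed on the slide; score merges feature fluorescence at 667 nm with signal-to-noise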
[18] = probe aNog binding to arrayed compounds – biochemical, biotinylated probe, 635/667 nm fluorescence, primary screen (AID 1115); details: small-molecule microarray, higher = more signal;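 also: probe is biotinylated aNog protein used at 0.15 µg/mL for 1 h at 4 C; z-score combines 667 nm fluorescence of each spot with its signal to noise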
[19] = target: Torsin-1A-interacting protein 1 (Homo sapiens) (UniProt Q5JTV8); assay: compound microarray binding of lysate hLAP1 – cell lysate, small-molecule microarray, COS7 lysate, 635/667 nm fluorescence, primary screen (AID 1116); details: 635 nm fluorescence, higher = more signal
[20] = target: Alpha-bungarotoxin (Bungarus multicinctus) (UniProt P60615); assay: compounds binding labelled alpha-BTX control protein – biochemical, small-molecule microarray, Alexa647 label, 635/667 nm fluorescence, artefact control for SMM control protein annotation, profiling panel (AID 1117); details: alpha-BTX-A647 binding fluorescence, higher = more signal
Chain of Alpha-bungarotoxin (Bungarus multicinctus) (P60615 whole entry, looked up): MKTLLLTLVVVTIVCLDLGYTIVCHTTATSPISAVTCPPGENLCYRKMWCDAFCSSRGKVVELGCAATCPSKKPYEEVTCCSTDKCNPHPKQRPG

Chain of Left-right determination factor 2 (Homo sapiens) (O00292 whole entry, looked up): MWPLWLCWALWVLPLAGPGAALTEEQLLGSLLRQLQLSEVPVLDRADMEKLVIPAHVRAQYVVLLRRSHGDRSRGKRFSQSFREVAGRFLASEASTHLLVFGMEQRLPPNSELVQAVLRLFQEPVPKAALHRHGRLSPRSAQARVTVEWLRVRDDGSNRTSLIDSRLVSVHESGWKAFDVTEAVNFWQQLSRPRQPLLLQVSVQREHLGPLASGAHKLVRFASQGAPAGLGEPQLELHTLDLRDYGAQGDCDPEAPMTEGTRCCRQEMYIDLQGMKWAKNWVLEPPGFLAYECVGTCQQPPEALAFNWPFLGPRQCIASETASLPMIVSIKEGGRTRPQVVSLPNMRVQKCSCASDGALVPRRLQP
Chain of Dickkopf-related protein 1 (Homo sapiens) (O94907 whole entry, looked up): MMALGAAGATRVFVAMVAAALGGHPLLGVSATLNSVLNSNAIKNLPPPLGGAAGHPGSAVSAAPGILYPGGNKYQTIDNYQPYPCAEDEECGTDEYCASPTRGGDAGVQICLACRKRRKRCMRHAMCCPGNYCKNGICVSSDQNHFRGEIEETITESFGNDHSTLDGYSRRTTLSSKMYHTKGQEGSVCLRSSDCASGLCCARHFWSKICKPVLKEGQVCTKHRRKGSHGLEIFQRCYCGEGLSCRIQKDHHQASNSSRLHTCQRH
Chain of Fibroblast growth factor 10 (Homo sapiens) (O15520 whole entry, looked up): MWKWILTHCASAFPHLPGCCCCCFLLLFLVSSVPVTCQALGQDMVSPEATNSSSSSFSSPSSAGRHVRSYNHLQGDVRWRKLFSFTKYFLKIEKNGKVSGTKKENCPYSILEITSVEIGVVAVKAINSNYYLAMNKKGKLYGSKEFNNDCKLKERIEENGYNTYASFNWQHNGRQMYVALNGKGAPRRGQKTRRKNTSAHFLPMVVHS
Chain of Epidermal growth factor receptor (Homo sapiens) (P00533 whole entry, looked up): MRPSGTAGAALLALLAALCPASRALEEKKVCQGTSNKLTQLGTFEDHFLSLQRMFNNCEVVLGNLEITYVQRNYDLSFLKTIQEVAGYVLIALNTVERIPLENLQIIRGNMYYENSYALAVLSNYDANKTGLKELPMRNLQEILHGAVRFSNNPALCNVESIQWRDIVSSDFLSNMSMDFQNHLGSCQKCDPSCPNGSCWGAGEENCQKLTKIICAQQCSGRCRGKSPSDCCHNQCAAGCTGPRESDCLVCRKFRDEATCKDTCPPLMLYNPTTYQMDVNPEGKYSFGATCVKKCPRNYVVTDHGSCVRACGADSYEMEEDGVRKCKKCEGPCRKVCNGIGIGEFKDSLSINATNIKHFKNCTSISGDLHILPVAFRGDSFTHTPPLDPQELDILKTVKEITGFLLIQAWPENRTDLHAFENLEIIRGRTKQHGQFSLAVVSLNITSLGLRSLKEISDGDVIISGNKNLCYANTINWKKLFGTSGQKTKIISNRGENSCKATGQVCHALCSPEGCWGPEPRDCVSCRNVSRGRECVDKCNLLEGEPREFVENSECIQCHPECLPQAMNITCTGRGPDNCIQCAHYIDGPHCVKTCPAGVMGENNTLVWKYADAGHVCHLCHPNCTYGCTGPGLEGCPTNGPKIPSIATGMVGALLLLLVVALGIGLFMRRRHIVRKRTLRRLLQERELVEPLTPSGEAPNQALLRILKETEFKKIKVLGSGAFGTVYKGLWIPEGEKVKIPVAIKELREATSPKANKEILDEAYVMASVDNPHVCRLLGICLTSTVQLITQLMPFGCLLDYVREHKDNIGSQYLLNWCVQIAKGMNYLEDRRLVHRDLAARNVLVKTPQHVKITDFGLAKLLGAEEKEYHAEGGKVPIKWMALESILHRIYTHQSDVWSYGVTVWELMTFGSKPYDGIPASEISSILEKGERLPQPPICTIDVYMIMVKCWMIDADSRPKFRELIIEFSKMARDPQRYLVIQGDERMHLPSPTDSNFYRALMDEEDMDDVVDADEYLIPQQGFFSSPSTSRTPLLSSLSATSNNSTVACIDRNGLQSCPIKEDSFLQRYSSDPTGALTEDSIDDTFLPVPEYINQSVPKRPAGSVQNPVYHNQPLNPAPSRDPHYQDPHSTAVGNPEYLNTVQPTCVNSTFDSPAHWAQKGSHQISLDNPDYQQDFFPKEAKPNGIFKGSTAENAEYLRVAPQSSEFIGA
Chain of Follistatin-related protein 3 (Homo sapiens) (O95633 whole entry, looked up): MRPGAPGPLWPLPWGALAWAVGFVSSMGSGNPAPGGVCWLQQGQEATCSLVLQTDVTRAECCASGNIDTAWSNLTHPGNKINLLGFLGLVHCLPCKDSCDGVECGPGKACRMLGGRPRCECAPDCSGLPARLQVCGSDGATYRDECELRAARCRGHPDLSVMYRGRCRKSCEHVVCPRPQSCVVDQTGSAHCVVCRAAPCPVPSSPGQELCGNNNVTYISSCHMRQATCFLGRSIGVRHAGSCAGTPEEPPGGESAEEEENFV
Chain of Torsin-1A-interacting protein 1 (Homo sapiens) (Q5JTV8 whole entry, looked up): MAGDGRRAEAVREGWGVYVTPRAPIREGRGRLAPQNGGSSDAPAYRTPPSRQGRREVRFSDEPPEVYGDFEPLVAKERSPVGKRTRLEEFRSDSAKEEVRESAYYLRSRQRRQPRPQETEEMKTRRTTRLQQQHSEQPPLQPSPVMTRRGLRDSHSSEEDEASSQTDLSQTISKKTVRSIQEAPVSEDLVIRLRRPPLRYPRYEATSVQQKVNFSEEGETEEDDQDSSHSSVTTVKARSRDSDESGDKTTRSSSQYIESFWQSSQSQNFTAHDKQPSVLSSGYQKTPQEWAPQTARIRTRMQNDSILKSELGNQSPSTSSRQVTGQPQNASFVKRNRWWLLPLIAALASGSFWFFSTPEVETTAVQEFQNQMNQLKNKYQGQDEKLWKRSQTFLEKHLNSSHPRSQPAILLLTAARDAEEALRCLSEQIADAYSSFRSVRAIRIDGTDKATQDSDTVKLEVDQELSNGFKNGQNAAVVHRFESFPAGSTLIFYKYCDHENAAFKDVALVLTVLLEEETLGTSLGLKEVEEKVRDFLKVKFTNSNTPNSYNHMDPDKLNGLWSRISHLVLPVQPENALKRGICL

Structure (SMILES)	composite z-score [1]	composite z-score [2]	composite z-score [3]	z-score [4]	composite z-score [5]	composite z-score [6]	composite z-score [7]	composite z-score [8]	composite z-score [9]	composite z-score [10]	composite z-score [11]	z-score [12]	composite z-score [13]	composite z-score [14]	composite z-score [15]	composite z-score [16]	composite z-score [17]	composite z-score [18]	composite z-score [19]	composite z-score [20]
O=C1NC(=O)C2C1C=CC(C(O)c1ccccn1)N2Nc1ccc(Cl)cc1Cl (stereo not given)	0.827	0.315	0.717	1.54 (inactive)	0.0551	-0.0767	0.107	-0.196	-0.35	0.386	0.553	0.812	0.0905	1.46	0.819	-0.16	0.171	0.383	0.422	-0.0671
COC(=O)[C@@]1(Cc2ccc(OC)cc2)[C@H]2c3cc(C(=O)N4CCCC4)n(Cc4cc(C)n(C)n4)c3C[C@H]2CN1C(=O)c1ccccc1	1.74	1.26	1.17	0.317 (inactive)	1.32	0.666	-0.158	0.0098	-0.712	0.104	0.712	-1.38	0.78	1.46	0.81	0.23	0.4	0.352	1.21	0.769
O=C(CS)NCCCCCCNC(=O)[C@@H]1C[C@@H]2C(=O)NCC(=O)N2[C@@H]1c1ccc(O)cc1	1.57	-0.11	0.592	-1.65 (inactive)	-0.297	-0.135	-0.395	-0.586	-0.262	-0.716	-1.1	0.394	-0.601	1.16	0.754	-0.239	-0.0035	0.0595	-0.549	-1.04
COCCCNC(=O)[C@@]1(c2ccc([N+](=O)[O-])cc2)CC(=O)N(CC23CC4CC(CC(C4)C2)C3)[C@@H]1c1ccc(CO)cc1I	1.02	0.541	0.847	3.68 (inactive)	-0.0432	-0.115	-0.392	-0.36	-0.15	0.126	0.952	-3.15	-0.381	0.425	0.729	-0.104	0.337	0.536	0.157	1.22
Cc1ccccc1C(O)C1C=CC2C(=O)NC(=O)C2N1Nc1ccc(Cl)cc1Cl (stereo not given)	1.21	0.629	0.751	0.812 (inactive)	0.904	0.332	0.207	0.511	0.0925	1.18	-0.198	-0.595	-0.345	1.95	1.13	-0.0405	0.0796	0.879	1.56	0.0072
COc1cc(C(O)C2C=CC3C(=O)N(Cc4ccccc4)C(=O)C3N2n2cnnc2)cc(OC)c1OC (stereo not given)	0.146	0.71	0.865	-0.696 (inactive)	0.571	0.389	0.489	0.16	0.134	1.23	0.335	0.312	0.109	0.409	0.0996	0.0751	0.543	0.266	0.88	0.971
C=CCC(OC(C)=O)[C@@H]1[C@@H](N(Cc2ccc(-c3cccc(C(F)(F)F)c3)o2)C(=O)Cc2ccc(OC)cc2)c2cc(OCCCO)ccc2N1C(=O)Cc1ccc2ccccc2c1 (stereo not given in full)	0.946	-0.178	0.406	-1.16 (inactive)	-0.0775	-0.953	-0.749	-0.475	-0.274	0.613	-0.763	0.685	-0.429	-0.472	-0.427	-0.0383	-0.206	-0.463	-0.33	0.553
CC(C)C[C@@H]1NC(=O)[C@H]2C[C@@H](C(=O)NCCCCCN)[C@@H](c3cccc(OCCO)c3)N2C1=O	0.481	0.206	0.235	-1.76 (inactive)	-0.361	-0.389	0.125	-0.348	0.183	-0.762	-1.01	0.335	-0.0189	0.331	0.422	-0.103	-0.138	-0.157	2.08	1.03
CCCCNC(=O)c1ccc(C#C[Si](C(C)C)(C(C)C)C(C)C)c(OC(C)=O)c1	0.28	-0.0188	-0.539	-0.831 (inactive)	0.832	0.807	1.36	1.49	0.784	1.59	1.09	-1.13	0.785	0.367	-0.48	-0.0977	-0.2	-0.216	0.15	2.24
C=C(CCCC)/C(=C/C[C@H](OC(C)=O)c1ccc(OCCO)cc1)c1cc(C(=O)OC)ccc1OC	1.58	-0.131	0.104	0.0591 (inactive)	1	0.699	-0.616	0.613	-0.304	0.562	1.37	-1.69	-0.399	0.142	-0.212	0.027	-0.221	-0.132	0.405	0.558
